The text below walks through data of PubChem BioAssay (NCI).

Compounds without any hit were thinned out: in the full panel of roughly 83,000, 20% have a hit.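 Note: values are percent growth. 100 is the growth of untreated cells, values between 100 and 0 indicate rising inhibition; between -100 and 0 indicates cell death.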 Unmarked numbers belong to inactive results. Calls of active or inactive are those of the source. Rule for the calls: active = growth percent below 10; inactive = the rest.

Assay in all cases: NCI-60 one-dose screen, 48 h (100 = growth as untreated, 0 = no growth, -100 = all killed)
One assay deals with HCT-15 colon. To be noted: 10 µM unless noted.
For another assay, the system named is HT29 colon. The following applies: 10 µM unless noted.
The subject of another assay is SNB-19 CNS. The following applies: 10 µM unless noted.
The next assay has as its system U251 CNS. To be noted: 10 µM unless noted.
For the next assay, the system named is PC-3 prostate. To be noted: 10 µM unless noted.
Another assay has as its system SK-MEL-5 melanoma. To be noted: 10 µM unless noted.
A further assay deals with UACC-62 melanoma. To be noted: 10 µM unless noted.
A further assay deals with LOX IMVI melanoma. The following applies: 10 µM unless noted.
For the next assay, the system named is SK-MEL-28 melanoma. To be noted: 10 µM unless noted.
For a further assay, the system named is SK-MEL-2 melanoma. The following applies: 10 µM unless noted.
A further assay concerns EKVX NSCLC. To be noted: 10 µM unless noted.
The next assay deals with SN12C renal. To be noted: 10 µM unless noted.
The test system of another assay is UO-31 renal. To be noted: 10 µM unless noted.
The test system of the next assay is TK-10 renal. To be noted: 10 µM unless noted.
The next assay has as its system ACHN renal. To be noted: 10 µM unless noted.
The next assay has as its system CAKI-1 renal. To be noted: 10 µM unless noted.
The subject of the next assay is A498 renal. To be noted: 10 µM.
A further assay concerns HL-60(TB) leukemia. To be noted: 10 µM unless noted.
For another assay, the system named is CCRF-CEM leukemia. To be noted: 10 µM unless noted.
Another assay concerns SNB-75 CNS. To be noted: 10 µM unless noted.

As to `CC12CCC3C(CCC4=CC(=O)CCC43CF)C1CCC2=O` (centres undefined), the growth in the assay with HCT-15 colon is 106%; with HT29 colon, 116%; in the assay with SNB-19 CNS it was 109%; in the assay on U251 CNS it was 111%; with PC-3 prostate it was 97.4%; with SK-MEL-5 melanoma, 109%. The growth in the assay with UACC-62 melanoma is 115%; in the assay with LOX IMVI melanoma, 96.6%; in the assay with SK-MEL-28 melanoma it was 117%; in the assay with SK-MEL-2 melanoma it was 97.2%; with EKVX NSCLC, 94.8%; in the assay on SN12C renal it was 113%. Further, the growth with UO-31 renal was 87.8%; in the assay with TK-10 renal it was 115%; with ACHN renal, 120%; with CAKI-1 renal, 111%; with A498 renal, 111%; with HL-60(TB) leukemia, 113%.
On to `COc1ccc(/C=C\c2cc(OC)c(OC)c(OC)c2)cc1OCC(=O)Nc1nc2ccc(F)cc2s1`, for which the growth in the assay on HCT-15 colon is 45%; with HT29 colon, 39.9%; in the assay on SNB-19 CNS, 72.6%; with U251 CNS, 21.2%; in the assay with PC-3 prostate, 40.4%; with SK-MEL-5 melanoma, -0.28% (active). In addition, the growth in the assay with UACC-62 melanoma was 32.4%; with LOX IMVI melanoma, 19.1%; in the assay with SK-MEL-28 melanoma it was 69.5%; in the assay with SK-MEL-2 melanoma, 68.8%; in the assay with EKVX NSCLC it was 57.7%; with SN12C renal, 42.4%. The growth was 0.455% (active) with UO-31 renal; 17.5% with TK-10 renal; 25% in the assay on ACHN renal; 16.9% with CAKI-1 renal; 29.5% in the assay with A498 renal; 33.7% with HL-60(TB) leukemia. In addition, in the assay on CCRF-CEM leukemia, the growth was 40.4%.
For the compound `COc1cc2c(=O)n(C3CCCCCCC3)c3c4cc[nH]c4ncc3c2cc1OC`, the growth with HCT-15 colon is 62.4%; in the assay on HT29 colon, 66.8%; with SNB-19 CNS it was 55.2%; with U251 CNS it was 12.7%; with PC-3 prostate it was 65.8%; with SK-MEL-5 melanoma, 64.2%. Moreover, the growth with UACC-62 melanoma was 89.1%; in the assay on LOX IMVI melanoma, 41.5%; with SK-MEL-28 melanoma, 85.5%; with SK-MEL-2 melanoma, 78.7%; with EKVX NSCLC, 71.6%; with SN12C renal, 49.8%. In addition, the growth with UO-31 renal is 22.5%; with TK-10 renal, 30.8%; in the assay with ACHN renal, 40.9%; in the assay on CAKI-1 renal, 54.6%; in the assay with A498 renal it was 4.93% (active); with HL-60(TB) leukemia, 57.6%. Moreover, in the assay with CCRF-CEM leukemia, the growth is 44.9%.
`COc1cc([C@@H]2c3cc4c(cc3[C@H](OC(C)=O)[C@H]3COC(=O)[C@@H]23)OCO4)cc(OC)c1OC`: the growth in the assay on HCT-15 colon is 11.8%; in the assay with HT29 colon, 1.62% (active); with SNB-75 CNS it was 4.62% (active); in the assay on U251 CNS it was 8.16% (active); in the assay with PC-3 prostate, 15%; with SK-MEL-5 melanoma, -20.9% (active). The growth with LOX IMVI melanoma is 27.3%; in the assay on SK-MEL-28 melanoma, 48.6%; in the assay on EKVX NSCLC, 33.1%; with UO-31 renal it was 38.9%; in the assay with TK-10 renal, 41.8%; in the assay with ACHN renal it was 29.8%. Moreover, the values for the growth in the assay with A498 renal, with HL-60(TB) leukemia and with CCRF-CEM leukemia were -15.7% (active), -1.71% (active) and 22.6%, respectively.
Regarding `CC(=O)O[C@H](C[C@H](C(C)C)N(C)C(=O)[C@@H](NC(=O)[C@H]1CCCCN1C)C(C)C)c1cccc(C(=O)N[C@@H](Cc2ccccc2)C[C@H](C)C(=O)O)n1`, the growth is 9.65% (active) with HCT-15 colon; 2.72% (active) with HT29 colon; 22.4% in the assay on SNB-19 CNS; 10.9% in the assay with U251 CNS; 26.4% with PC-3 prostate; -39.2% (active) in the assay on SK-MEL-5 melanoma. In addition, the growth in the assay with UACC-62 melanoma was 36.3%; with LOX IMVI melanoma, 14.6%; with SK-MEL-28 melanoma it was 65%; with SK-MEL-2 melanoma it was 30.4%; in the assay on EKVX NSCLC, 37.3%; in the assay with SN12C renal, 22%. Further, the growth with UO-31 renal was 39.4%; in the assay with TK-10 renal it was 69%; with ACHN renal, 35.3%; in the assay with A498 renal, -13.2% (active); in the assay on HL-60(TB) leukemia, -38.1% (active); in the assay with CCRF-CEM leukemia it was 5.5% (active).
As to `Cn1cccc1C1CC(=O)N(CCC[Se]C#N)C1=O` (centres undefined), the growth in the assay on HCT-15 colon was -56.5% (active); in the assay on HT29 colon it was 7.03% (active); in the assay on SNB-19 CNS, -65.2% (active); in the assay on U251 CNS it was -85.5% (active); in the assay on PC-3 prostate, 6.15% (active); with SK-MEL-5 melanoma it was -51.9% (active). Moreover, the growth is 27% in the assay with UACC-62 melanoma; -66.8% (active) with LOX IMVI melanoma; -6.1% (active) in the assay with SK-MEL-28 melanoma; -35.2% (active) with SK-MEL-2 melanoma; -65.3% (active) with EKVX NSCLC; -3.67% (active) in the assay on SN12C renal. The growth with UO-31 renal was -75.9% (active); with TK-10 renal, -69.5% (active); in the assay on ACHN renal, -4.46% (active); in the assay on CAKI-1 renal it was -80.1% (active); with HL-60(TB) leukemia it was -42.8% (active); in the assay with CCRF-CEM leukemia, 13.8%.
Take `CC[C@H](C)[C@H](NC(=O)c1cccn1C)C(=O)N(C)[C@H](C[C@@H](OC(C)=O)c1nc(C(=O)N[C@@H](Cc2ccccc2)C[C@H](C)C(=O)OC)cs1)C(C)C`: the growth in the assay with HCT-15 colon was 12%; in the assay with HT29 colon, -18.1% (active); in the assay on SNB-19 CNS it was 35.4%; in the assay with U251 CNS it was 12.3%; in the assay with PC-3 prostate, 21.2%; in the assay on SK-MEL-5 melanoma, -29.1% (active). The growth is 40.4% in the assay on UACC-62 melanoma; 15.2% in the assay on LOX IMVI melanoma; 68.8% with SK-MEL-28 melanoma; 20.4% in the assay on SK-MEL-2 melanoma; 54.3% in the assay with EKVX NSCLC; 24.2% in the assay on SN12C renal. Besides, the growth in the assay with UO-31 renal is 38.9%; in the assay with TK-10 renal, 27.5%; in the assay with ACHN renal it was 30%; in the assay on CAKI-1 renal, 25.1%; in the assay with A498 renal it was -2.8% (active); in the assay on HL-60(TB) leukemia it was -36.7% (active). Further, in the assay on CCRF-CEM leukemia, the growth was 18.7%.
As to `O=C1C(N2CC2)=C(N2CC2)C(=O)C(N2CC2)=C1N1CC1`, the growth in the assay with HCT-15 colon is 2.19% (active); with HT29 colon, 2.38% (active); with SNB-75 CNS it was -52.6% (active); with U251 CNS it was -63.6% (active); in the assay with PC-3 prostate it was 7.53% (active); with SK-MEL-5 melanoma, -76.7% (active). For the same compound, the growth was -84.6% (active) in the assay with UACC-62 melanoma; -61.5% (active) in the assay on LOX IMVI melanoma; -51.8% (active) with SK-MEL-28 melanoma; -24.2% (active) with SK-MEL-2 melanoma; 22.9% in the assay on EKVX NSCLC; -56.2% (active) in the assay on UO-31 renal. The growth in the assay with TK-10 renal is 2.35% (active); in the assay with ACHN renal, -45.9% (active); in the assay on CAKI-1 renal, 7.04% (active); in the assay with A498 renal, -75.4% (active); in the assay on HL-60(TB) leukemia it was 21.8%; in the assay with CCRF-CEM leukemia it was 39.2%.
